39 compounds from PubChem BioAssay (EPA / NIEHS) can be followed below.

Where a structure was tested more than once in an assay, its records may differ in their call. Activity calls are given as the source filed them. How the source made its calls: active means hit-call score of the fitted dose curve at least 0.9, where 1 is the maximum; inactive means score below 0.9.

This assay can be described thus: ATG_VDRE_CIS: Attagene CIS-FACTORIAL HepG2 Assay for human Vitamin D Receptor Element (VDRE) (AID 2282968). The following applies: HepG2 VDRE cis-reporter transcription, actives raise or lower the signal. Here is the method:
ATG_CIS is a cell-based, multiplexed-readout assay that uses HepG2, a human liver cell line, with measurements taken at 24 hours after chemical dosing in a 24-well plate.ATG_VDRE_CIS is one of 52 assay component(s) measured or calculated from the ATG_CIS assay. It is designed to make measurements of mRNA induction, a form of inducible reporter, as detected with fluorescence intensity signals by Reverse transcription polymerase chain reaction (RT-PCR) and Capillary electrophoresis technology.Data from the assay component ATG_VDRE_CIS was analyzed into 1 assay endpoint. This assay endpoint, ATG_VDRE_CIS, was analyzed with bidirectional fitting relative to DMSO as the negative control and baseline of activity. Using a type of inducible reporter, measures of mRNA for gain or loss-of-signal activity can be used to understand the reporter gene at the transcription factor-level as they relate to the gene VDR. Furthermore, this assay endpoint can be referred to as a primary readout, because this assay has produced multiple assay endpoints where this one serves a reporter gene function. To generalize the intended target to other relatable targets, this assay endpoint is annotated to the nuclear receptor intended target family, where the subfamily is non-steroidal.
Human liver HepG2 cells are transiently transfected with multiple reporter transcription units (MRTUs) in 6-well plates using FuGene 6 reagent (Roche; 3 ml FuGene/1 mg DNA). The MRTU constructs are regulated by a cis-regulating element (promoter). […] A major difference between the CIS and TRANS system is that in CIS activities of endogenous TFs are measured, whereas the TRANS assay evaluates changes in activities of exogenous, chimeric NR-Gal4 proteins. […] At the end of 24 hour incubation, total RNA was isolated using TriZol reagent (Invitrogen). The isolated RNA is then reverse-transcribed using oligo(dT) primer and Mo-MLV reverse transcriptase (Invitrogen) with DNAse I (Ambion) treatment for 30 min. The one-tenth of the produced cDNA was amplified by PCR using Taq DNA polymerase (Invitrogen) and two reporter sequence-specific primers. The PCR products were fluorescently labeled by primer extension with 6-arboxyfluorescein (6-FAM) 5'-labeled reporter sequence-specific primer (2 min at 95 C, 20 s at 68 C and 10 min at 72 C) and these products were digested with 5U of HpaI (New England Biolabs) for 2h at 37 C. The fragments were purified using Qiaquick PCR columns (Qiagen), analyzed on an ABI 3130xL genetic analyzer (Applied Biosystems) with peak positions identified by using a set of X-rhodamine (ROX)-labeled MapMarker1000 molecular weight standards (BioVentures). The raw capillary electrophoresis data was processed using Attagraph software (Attagene).
Turning to `COc1nn(CSP(=S)(OC)OC)c(=O)s1`, the AC50 was 50 µM (active).

Turning to `CC1(c2ccc(Oc3ccccc3)cc2)OC(=O)N(Nc2ccccc2)C1=O` (stereo not given), the half-maximal activity concentration (AC50) is 2.16 µM (active).

Take `COC(=O)c1ccccc1CS(=O)(=O)NC(=O)Nc1nc(OC)cc(OC)n1`: the compound was classed as inactive.

In the case of `O=S(=O)(O)C(F)(F)C(F)(F)C(F)(F)C(F)(F)C(F)(F)C(F)(F)C(F)(F)C(F)(F)F`, the compound was called inactive.

On to `Oc1cc(Cl)ccc1Oc1ccc(Cl)cc1Cl`, for which the AC50 was 8.06 µM (active) [middle of 6 runs] and the result was inactive.

As for `CC1(C)C(C=C(Cl)Cl)C1C(=O)OC(C#N)c1ccc(F)c(Oc2ccccc2)c1` (stereo not given), the AC50 was 8.85 µM (active).

`CCc1ccc(C(=O)NN(C(=O)c2cc(C)cc(C)c2)C(C)(C)C)cc1`: the AC50 was 9.51 µM (active).

As to `O=[N+]([O-])/N=C1\NCCN1Cc1ccc(Cl)nc1`, the outcome was inactive.

`CNC(=O)Oc1ccccc1OC(C)C`: the compound was classed as inactive.

On to `O=[N+]([O-])c1c(Cl)c(Cl)c(Cl)c(Cl)c1Cl`, for which the AC50 was 50 µM (active).

As to `N#Cc1c(Cl)c(Cl)c(Cl)c(C#N)c1Cl`, the half-maximal activity concentration (AC50) was 0.267 µM (active).

Consider `COc1cc(OC)nc(NC(=O)NS(=O)(=O)c2cc(NC=O)ccc2C(=O)N(C)C)n1`, for which the compound was called inactive.

Take `Cc1cc(C)nc(NC(=O)NS(=O)(=O)c2ccccc2C(=O)OC2COC2)n1`: the AC50 was 50 µM (active).

With `[2H]C1([2H])[n+]2ccccc2-c2cccc[n+]2C1([2H])[2H]`, the result was inactive.

Turning to `O=C(Nc1ccccc1)Nc1cnns1`, the concentration at half-maximal activity (AC50) is 50 µM (active).

With `O=C(NC(=O)c1c(F)cccc1F)Nc1ccc(OC(F)(F)C(F)OC(F)(F)F)c(Cl)c1` (stereo not given), the call was inactive.

In the case of `O=C(O)CCCOc1ccc(Cl)cc1Cl`, the result was inactive.

For `OCCOc1ccccc1`, the result was inactive.

Turning to `C[C@H]1[C@H](c2ccc(Cl)cc2)SC(=O)N1C(=O)NC1CCCCC1`, the AC50 is 13.7 µM (active).

On to `CCC(C)Nc1c([N+](=O)[O-])cc(C(C)(C)C)cc1[N+](=O)[O-]` (stereo not given), for which the AC50 is 19.2 µM (active).

`COP(=S)(OC)Oc1ccc([N+](=O)[O-])cc1`: the compound was called inactive.

As to `CCS(=O)(=O)c1cccnc1S(=O)(=O)NC(=O)Nc1nc(OC)cc(OC)n1`, the compound was classed as inactive.

With `CCC(C)(C)C(=O)OC1=C(c2ccc(Cl)cc2Cl)C(=O)OC12CCCCC2`, the compound was called inactive.

Turning to `CC[C@H](C)[C@H]1O[C@]2(C=C[C@@H]1C)C[C@@H]1C[C@@H](C/C=C(\C)[C@@H](O[C@H]3C[C@H](OC)[C@@H](O[C@H]4C[C@H](OC)[C@@H](O)[C@H](C)O4)[C@H](C)O3)[C@@H](C)/C=C/C=C3\CO[C@@H]4[C@H](O)C(C)=C[C@@H](C(=O)O1)[C@]34O)O2` (tested in a mixture with another compound), the compound was classed as inactive.

For the compound `COC(=O)c1ccccc1S(=O)(=O)NC(=O)Nc1nc(C)nc(OC)n1`, the call was inactive.

`CCOc1nc(NC)nc(NC(=O)NS(=O)(=O)c2ccccc2C(=O)OC)n1`: the compound was classed as inactive.

With `CCN(CC)C(=O)SCc1ccc(Cl)cc1`, the concentration at half-maximal activity (AC50) is 24.8 µM (active).

`CCOC1Oc2ccc(OS(C)(=O)=O)cc2C1(C)C` (stereo not given): the AC50 is 25.7 µM (active).

With `O=C(O)COc1ccc(Cl)cc1Cl`, the call was inactive.

`CNC(=O)CSP(=S)(OC)OC`: the compound was called inactive.

On to `C#CCN1C(=O)COc2cc(F)c(N3C(=O)C4=C(CCCC4)C3=O)cc21`, for which the compound was classed as inactive.

Consider `CNC(=O)Oc1cccc(N=CN(C)C)c1`, for which the AC50 was 82.3 µM (active).

As for `CN1CSC(=S)N(C)C1`, the AC50 was 78.3 µM (active).

`COP(=S)(OC)Oc1ccc(SC)c(C)c1`: the AC50 was 25.7 µM (active).

Take `O=S1OCC2C(CO1)C1(Cl)C(Cl)=C(Cl)C2(Cl)C1(Cl)Cl` (stereo not given): the outcome was inactive.

With `CC(C)(C)C(O)/C(=C\c1ccc(Cl)cc1Cl)n1cncn1` (stereo not given), the outcome was inactive.

`N#CN`: the compound was called inactive.

In the case of `O=C(O)C(F)(F)C(F)(F)C(F)(F)C(F)(F)C(F)(F)C(F)(F)C(F)(F)F`, the compound was called inactive.

Take `CC(C)(C)C(O)C(Oc1ccc(Cl)cc1)n1cncn1` (stereo not given): the call was inactive.
